Our source for the binding signal and Kd values is article PMC5913336, “True equilibrium measurement of transcription factor-DNA binding affinities using automated polarization microscopy”.

The target of this assay is T1, GATAe (Drosophila melanogaster, UniProt Q9VF00 512-604).
T1 sequence: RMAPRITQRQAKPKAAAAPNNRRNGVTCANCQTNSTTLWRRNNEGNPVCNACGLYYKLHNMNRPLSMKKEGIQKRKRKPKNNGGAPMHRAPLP
As to the kind of experiment: FP; 33 mM phosphate pH 7.0, 90 mM NaCl, 0.01% Tween 20, 0.1 mM DTT, 0.5% agarose; room temperature. As to conditions: tags: N-GST (pGEX-6P-1, kept); dsDNA, one strand shown.
For the sequence CATGTCATCTAC, the binding signal is 13.1 Kd / Kd of best base at the position. For the sequence CATGGTATCTAC, the binding signal is 3.02 Kd / Kd of best base at the position. CATGTGATCTAC: the binding signal is 11.2 Kd / Kd of best base at the position. CATGTTATCTAC: the Kd was approximately 7.3 nM.

As for CATGTTATGTAC, the binding signal was 25.2 Kd / Kd of best base at the position.

Take CATGTTATTTAC: the binding signal was 15.3 Kd / Kd of best base at the position. For the sequence CATGTTCTCTAC, the binding signal is 42.3 Kd / Kd of best base at the position. Same read-out and setting: then CATCTTATCTAC, with 1.22 Kd / Kd of best base at the position; and CATGTTATCCAC, with 3.95 Kd / Kd of best base at the position; and CATTTTATCTAC, with 1.94 Kd / Kd of best base at the position. On to CATGTAATCTAC, for which the binding signal was 2.43 Kd / Kd of best base at the position. For GATGTTATCTAC, the binding signal is 1.64 Kd / Kd of best base at the position. Consider CATGTTATCTGC, for which the binding signal is 1.67 Kd / Kd of best base at the position. Regarding CATGATATCTAC, the binding signal is 2.32 Kd / Kd of best base at the position. CATGTTACCTAC: the binding signal is 20.8 Kd / Kd of best base at the position. On the same count and under the same terms, then CATGTTATCAAC, with 1.76 Kd / Kd of best base at the position; and CATGTTATCTTC, with 1.72 Kd / Kd of best base at the position.

Consider CATGTTAACTAC, for which the binding signal was 9.8 Kd / Kd of best base at the position.

As for CATATTATCTAC, the binding signal is 2.02 Kd / Kd of best base at the position. For the sequence CATGTTATCGAC, the binding signal is 2.3 Kd / Kd of best base at the position. The same measure, in the same setting: the value for CCTGTTATCTAC was 1.53 Kd / Kd of best base at the position; that for CATGTTGTCTAC was 9.99 Kd / Kd of best base at the position. Take CATGTTATCTAT: the binding signal is 1.52 Kd / Kd of best base at the position. Same read-out and setting: then CAGGTTATCTAC, with 1.9 Kd / Kd of best base at the position; and CAAGTTATCTAC, with 2.12 Kd / Kd of best base at the position. As for CATGTTAGCTAC, the binding signal is 25.2 Kd / Kd of best base at the position. On the same count and under the same terms, the value for CATGTTATCTAA was 1.53 Kd / Kd of best base at the position; that for CTTGTTATCTAC was 1.46 Kd / Kd of best base at the position.

As for CATGCTATCTAC, the binding signal is 2.34 Kd / Kd of best base at the position.

Regarding CGTGTTATCTAC, the binding signal is 1.55 Kd / Kd of best base at the position. For AATGTTATCTAC, the binding signal is 1.68 Kd / Kd of best base at the position. Still for that read-out and setting: the value for TATGTTATCTAC was 1.62 Kd / Kd of best base at the position; that for CATGTTATCTCC was 1.58 Kd / Kd of best base at the position; that for CATGTTTTCTAC was 35.6 Kd / Kd of best base at the position. Still for that read-out and setting: then CACGTTATCTAC, with 1.57 Kd / Kd of best base at the position. As for CATGTTATCTAG, the binding signal is 1.71 Kd / Kd of best base at the position. Take CATGTTATATAC: the binding signal is 17.7 Kd / Kd of best base at the position.

A word on the Kd: it is the concentration at which binding is half-saturated. Low readings indicate tighter binding, high ones weaker binding.
